MARV entry inh – Marburg virus entry inhibition; Marburg virus pseudotyped entry inhibition, cell reporter; Potency, µM (series often up to 37.8 µM), for the others: at the top dose activity change, negative = inhibition, hits mostly inhibitors; 1.8% of 300,000 active; AID 540276; calls by dose curve; tested in HEK293 cells; further: potency means the concentration at half of the fitted maximal effect
Vaccinia Venus – vaccinia inhibition (Venus reporter). Vaccinia virus Venus reporter expression, fluorescence. Potency, µM (titrated, usually from 36.5 µM), for inactives: at the highest dose activity change, negative = inhibition, actives largely listed as inhibitors. 0.46% of 330,000 active. AID 720580; calls by dose curve; tested in A549 cells; further: potency means the concentration at half of the fitted maximal effect; nearly all actives have a fitted effect of over 30% in size
LASV entry inh – Lassa virus entry inhibition | 1.2% of 300,000 active | Potency, µM (doses to about 37.9 µM), for the others: at the top dose activity change, negative = inhibition, hits mostly inhibitors | AID 540256 | Lassa virus pseudotype entry inhibition, cell reporter; calls by dose curve; tested in HEK293 cells; further: potency means the concentration at half of the fitted maximal effect; nearly all actives have a fitted effect of over 50% in size
HCMV inh – human cytomegalovirus inhibition; HFF cells, HCMV-luciferase reporter, 72 h; hits give low values; activity change, negative = inhibition, % at 57.5 µM; AID 1259415; 4.5% of 410,000 active; in the data active means activity change below about -60%; inconclusive means no clear call, values can overlap the other calls; inactive means above about -39%
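Screen run at 2 compound doses on HFFs infected with reporter HCMV, MOI 1 PFU/cell. Luciferase activity from cell lysates at 72 h post infection gave inhibition relative to buffer-only and Salinomycin wells.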
FMDV antiviral – foot and mouth disease virus antiviral activity; Potency, µM (titrated, usually from 57.9 µM), without a hit: at the highest dose activity change, negative = inhibition, usual class: inhibitors; FMDV antiviral cell-based qHTS; AID 1159524; 1.2% of 410,000 active; calls by dose curve; tested in HEK293T cells; further: read-out not given here; potency means the concentration at half of the fitted maximal effect; nearly all actives have a fitted effect of over 45% in size
VACV mCherry inh – vaccinia inhibition (mCherry reporter); Vaccinia virus mCherry reporter infection, fluorescence; Potency, µM (series often up to 36.5 µM), for the others: at the highest dose activity change, negative = inhibition, hits mostly inhibitors; 0.63% of 310,000 active; AID 720579; calls by dose curve; tested in A549 cells; further: potency means the concentration at half of the fitted maximal effect; nearly all actives have a fitted effect of over 35% in size
* marks the source's active call; other numbers are inactive results; [ ] = another dose, or the depositor's remark. Sampled rows, rich in hits. Any-hit rate of the full collection: about 6.5%. On the % scale 0 is the no-effect control and ±100 the full control effect.

What do the screens show for `Cc1ccc2[nH]c3c(c2c1)CN(C(=O)CC1(c2ccccc2)CC(=O)N(Cc2cccnc2)C1=O)CC3` (stereo unspecified)?
Vaccinia Venus: -16.7%; FMDV antiviral: -4.8%; VACV mCherry inh: -12.9%

Results for CCn1cc(C(=O)NC(C)CCc2ccccc2)c(=O)c2cc(S(=O)(=O)N(C)C)ccc21 (stereo unspecified) ?
MARV entry inh: inconclusive; Vaccinia Venus: -20.0%; LASV entry inh: 6.31µM*; HCMV inh: -21.4; FMDV antiviral: -14.0%; VACV mCherry inh: inactive

Results for COc1ccc(C(=O)N/N=C(\c2ccccc2)c2ccccn2)cc1 ?
MARV entry inh: 9.2µM*; Vaccinia Venus: inconclusive; LASV entry inh: inconclusive; HCMV inh: -98.8*; FMDV antiviral: -33.3%; VACV mCherry inh: 2.24µM*

What do the screens show for `Cc1ccc(OCCOc2cccc(C=C3C(=O)NC(=O)NC3=O)c2)c(C)c1`?
MARV entry inh: inconclusive; Vaccinia Venus: -8.7%; LASV entry inh: inconclusive; HCMV inh: 153.2; FMDV antiviral: 14.1µM*; VACV mCherry inh: -12.4%

Results for CCOc1ccc(N(Cc2ccc(C(=O)O)cc2)S(=O)(=O)c2ccc(C)cc2)cc1 ?
MARV entry inh: inconclusive; Vaccinia Venus: -20.5%; LASV entry inh: -20.9%; HCMV inh: -9.9; FMDV antiviral: -23.5%; VACV mCherry inh: inconclusive

Results for COc1ccc2c(C)cc(=O)oc2c1 ?
Vaccinia Venus: -11.1%; HCMV inh: -101.9*; FMDV antiviral: -22.2%; VACV mCherry inh: -0.7%

What do the screens show for `C=CCN(C(=O)c1ccccn1)C(C(=O)NCc1ccccc1)c1ccccc1F` (stereo unspecified)?
HCMV inh: -8.3; FMDV antiviral: -8.3%

Results for FC(F)(F)c1cc(CCN2CCNC[C@@H]2Cc2ccccc2)cc(C(F)(F)F)c1 ?
Vaccinia Venus: 11.2µM*; HCMV inh: -64.2*; FMDV antiviral: -20.9%; VACV mCherry inh: 12.6µM*

What do the screens show for `COC(=O)C1=C(C(=O)OC)[C@@H]2Nc3ccccc3[C@@]23C[C@@H](C(=O)OC)N(C(=O)NC2CCCC2)C3=N1`?
MARV entry inh: -3.8%[14.2 µM]

Results for COc1ccccc1NC(=O)C1=C(C)NC(=O)NC1c1ccco1 (stereo unspecified) ?
HCMV inh: 19.9; FMDV antiviral: 1.6%

Results for CN(C)S(=O)(=O)c1ccc(-c2csc(N/N=C/c3ccco3)n2)cc1 ?
MARV entry inh: inconclusive; Vaccinia Venus: -17.7%; LASV entry inh: 8.91µM*; HCMV inh: 0.0; FMDV antiviral: 6.31µM*; VACV mCherry inh: inconclusive

What do the screens show for `Cc1ccc2cccc(OCC(=O)Nc3cccc(S(=O)(=O)N4CCCC4)c3)c2n1`?
MARV entry inh: inconclusive; Vaccinia Venus: -27.5%; LASV entry inh: inconclusive; HCMV inh: -17.6; FMDV antiviral: 39.8µM*; VACV mCherry inh: -18.2%

How did O=C(NCCOc1nc(N2CCCCC2)nc(N2CCOCC2)n1)Nc1ccccc1 do in these assays?
MARV entry inh: -4.3%; Vaccinia Venus: -13.9%; LASV entry inh: -14.9%; HCMV inh: -77.4*; FMDV antiviral: 12.0%; VACV mCherry inh: -13.1%

What do the screens show for `O=C(Nc1ccc(Cl)cc1)c1ccc(OCC2CCCO2)cc1` (stereo unspecified)?
MARV entry inh: inconclusive; Vaccinia Venus: -12.5%; LASV entry inh: inconclusive; HCMV inh: -25.3; FMDV antiviral: 7.4%; VACV mCherry inh: -23.1%

How did C[N+](C)(C)CCN1C(=O)c2ccccc2C1=O do in these assays?
Vaccinia Venus: 7.2%; HCMV inh: -8.8; FMDV antiviral: -21.7%; VACV mCherry inh: 18.5%

How did Cn1cc(CNC2CCN(c3cccc(NC(=O)c4cccnc4)c3)CC2)cn1 do in these assays?
Vaccinia Venus: -2.0%; FMDV antiviral: -8.3%; VACV mCherry inh: -9.5%

How did CCc1ccc(NC(=O)CSc2nc3c(sc4ccccc43)c(=O)n2CCN(CC)CC)cc1 do in these assays?
Vaccinia Venus: -18.2%; LASV entry inh: 28.2%[46.1 µM]; HCMV inh: -60.5*; FMDV antiviral: -30.0%; VACV mCherry inh: inconclusive

What do the screens show for `CC1Sc2ccc(S(=O)(=O)N3CCN(c4cccc(Cl)c4)CC3)cc2NC1=O` (stereo unspecified)?
HCMV inh: 0.0; FMDV antiviral: inconclusive

Screening results (PubChem)
